The list is not random: actives were taken first. Their share in the collection is about 5.3%.
HCV inh – inhibitors of hepatitis C virus infection; Huh7.5.1 HCVcc-Cre infection, luciferase reporter, 44 h; Potency, µM (top dose mostly 41.8 µM), for the others: top-dose activity change, negative = inhibition, actives largely listed as inhibitors; 3.4% of 340,000 active; AID 651820; also: potency is read from the fitted curve at half-maximal effect; % is scaled to controls: 0 for no effect and ±100 for the full control effect
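Reporter virus HCVcc-Cre (~0.5 moi) infects cells exposed to compound; seeding density 1,000 cells/well with 4 h settling beforehand. Luminescence, 15 sec read, taken 44 h post-infection following a 15 min RT substrate incubation.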
Marburg entry inh – blocks Marburg virus binding to or entry into cells; Marburg virus pseudotyped entry inhibition, cell reporter; 1.8% of 300,000 active; Potency, µM (highest dose often 37.8 µM), inactives show at the top dose activity change, negative = inhibition, most hits filed as inhibitors; calls by dose curve; tested in HEK293 cells; also: potency is read from the fitted curve at half-maximal effect; % is scaled to controls: 0 for no effect and ±100 for the full control effect
FMDV antiviral – antivirals against foot and mouth disease virus. 1.2% of 410,000 active. FMDV antiviral cell-based qHTS. Potency, µM (highest dose often 57.9 µM), without a hit: at the highest dose activity change, negative = inhibition, most hits filed as inhibitors; calls by dose curve; tested in HEK293T cells; also: read-out not given here; potency is read from the fitted curve at half-maximal effect; % is scaled to controls: 0 for no effect and ±100 for the full control effect; nearly all actives have a fitted effect of over 45% in size
Vaccinia mCherry – vaccinia inhibition (mCherry reporter) | Vaccinia virus mCherry reporter infection, fluorescence | Potency, µM (doses to about 36.5 µM), for inactives: top-dose activity change, negative = inhibition, most hits filed as inhibitors | 0.63% of 310,000 active; calls by dose curve; tested in A549 cells; also: potency is read from the fitted curve at half-maximal effect; % is scaled to controls: 0 for no effect and ±100 for the full control effect; nearly all actives have a fitted effect of over 35% in size
LASV entry inh – inhibitors of Lassa virus binding or cell entry. Lassa virus pseudotype entry inhibition, cell reporter. Potency, µM (series often up to 37.9 µM), for inactives: top-dose activity change, negative = inhibition, usual class: inhibitors. 1.2% of 300,000 active; calls by dose curve; tested in HEK293 cells; also: potency is read from the fitted curve at half-maximal effect; % is scaled to controls: 0 for no effect and ±100 for the full control effect; nearly all actives have a fitted effect of over 50% in size
VACV Venus inh – inhibitors of vaccinia virus (Venus reporter); 0.46% of 330,000 active; AID 720580; Vaccinia virus Venus reporter expression, fluorescence; Potency, µM (series often up to 36.5 µM), for the others: top-dose activity change, negative = inhibition, actives largely listed as inhibitors; calls by dose curve; tested in A549 cells; also: potency is read from the fitted curve at half-maximal effect; % is scaled to controls: 0 for no effect and ±100 for the full control effect; nearly all actives have a fitted effect of over 30% in size
G2M arrest HeLa – causes HeLa cells to arrest in G2/M phase. HeLa cell cycle G2/M arrest, Hoechst DNA content imaging. shares compounds with Marburg entry inh. 60% of 25 active. Potency, µM, hits mostly inhibitors
WI-38 tox – toxic to WI-38 fibroblasts in PNC inhibitor counter-screen; shares compounds with Marburg entry inh; WI-38 normal lung fibroblasts, ATPLite luminescence ATP viability, 24 h; Potency, µM (doses to about 46.1 µM), inactives show at the highest dose activity change, negative = cytotoxicity, most hits filed as inhibitors; 120 tested, under 10 active
PNC assembly inh – confirmation of perinucleolar compartment assembly inhibitors. shares compounds with Marburg entry inh. Potency, µM (titrated, usually from 46.1 µM), without a hit: at the top dose activity, negative = PNC inhibition, usual class: inhibitors. 50% of 120 active. PC3M PTB-GFP, PNC prevalence imaging, 16 h
PC3M caspase – activates caspase 3/7 in PC3M cells in PNC counter-screen. shares compounds with Marburg entry inh. 120 tested, under 10 active. PC3M-GFP caspase 3/7 activation, luminescence, 24 h. activity change, positive = activation, % at 46.1 µM
* = called active by the depositor; i = inactive; ? = inconclusive; nt = not tested or not shown; ! = not confirmed by another sample; [ ] = another dose, or the depositor's remark. Unless noted, calls follow the shape of the dose curve; as a rule, active = well fitted curve in the direction sought with a large enough effect; inconclusive = small, poorly fitted or top-dose-only effect, or another doubt; inactive = no such curve, though single readings can be large; an effect the other way counts as inactive or inconclusive.

SMILES	HCV inh	Marburg entry inh	FMDV antiviral	Vaccinia mCherry	LASV entry inh	VACV Venus inh	WI-38 tox	PNC assembly inh	PC3M caspase	others
Cc1ccc(NC(=O)c2cc(S(=O)(=O)N3CCC4(CC3)OCCO4)ccc2F)cc1Cl	nt	nt	-12%	-1%	-30%[46.1 µM]	-8%	nt	nt	nt
CCOC(=O)CSc1nc2c(sc3ccc([N+](=O)[O-])cc32)c(=O)n1Cc1ccco1	6.3µM*	10%	-28%	i	3%	-15%	5%	-12%	3
C/C(=N/OCO/N=C(/C)c1ccc(F)cc1)c1ccc(F)cc1	1%	?	-4%	-19%	3.2µM*	-3%	20%	22µM*	1
COc1cccc(/C=N/NC(=O)c2cc3c(OC)c(OC)ccc3[nH]2)c1OC	?	?	3%	-7%	?	-25%	-16%	?	-9
O=C(O)[C@H](Cc1c[nH]c2ccccc12)NS(=O)(=O)c1cccc2nsnc12	nt	11%	nt	nt	nt	nt	nt	nt	nt
C[C@]12CCC(=O)C=C1C=C[C@@H]1[C@@H]2CC[C@@]2(C)[C@H]1CC[C@@]21CCC(=O)O1	-5%	nt	?	-16%	nt	-19%	nt	nt	nt
C/C(N)=C(/C#N)C(=O)COC(=O)c1cc(C)n(-c2ccc(F)cc2)c1C	?	2µM*	27%	?	?	27%	-4%	13µM*	-9
Cc1cccc(C)c1Nc1c(-c2ccc(N3CCOCC3)cc2)nc2ncccn12	?	-6%[46.1 µM]	-26%	-11%	-20%[46.1 µM]	-12%	-18%	-3%	-3
CSc1nc(-c2ccc(C)cc2)nc(C(Cl)Cl)n1	3.2µM*	?	-4%	nt	?	nt	-13%	13µM*	?
CC(=O)c1c(C)cc(C)c(CSc2nc(C)cc(=O)[nH]2)c1C	-5%	?	nt	-30%	-14%	-4%	0%	?	-4
CCc1nc(SC)ncc1C(=O)NCc1cccc(Br)c1	nt	nt	-7%	-11%	-2%[46.1 µM]	-8%	nt	nt	nt
CCn1nc(C(=O)O)c(=O)c2c1CC1=C(C2)OCO1	nt	5%	nt	nt	nt	nt	nt	nt	nt
CCN(CC)S(=O)(=O)c1ccc(C2=NOC3(C2)N(C)c2ccccc2C3(C)C)cc1 (centres undefined)	-13%	1.8µM*	-27%	-17%	0.73µM*	14%	8%	5µM*	-8
CCC1(O)CC2CN(CCc3c([nH]c4ccccc34)[C@@](C(=O)OC)(c3cc4c(cc3OC)N(C=O)C3[C@]45CCN4CC=C[C@@](CC)([C@@H](OC(C)=O)[C@]3(O)C(=O)OC)[C@H]45)C2)C1 (some centres undefined)	nt	13µM*!	nt	nt	nt	nt	nt	nt	nt	G2M arrest HeLa=?
CCc1cc(C(=O)N2CCOc3ccc(CN4CCN(Cc5ccccn5)CC4)cc3C2)no1	nt	nt	-14%	-12%	nt	5%	nt	nt	nt
CC(C)(C)NC(=O)C(c1ccc(O)cc1)N(Cc1ccccc1)C(=O)CCC(=O)Nc1nccs1 (centres undefined)	26%	-28%[46.1 µM]	-2%	-11%	-10%	-11%	nt	nt	nt
CCCCCC(=O)N1C[C@H](O)[C@@H](n2cc(C3CC3)nn2)C[C@H]1c1ccc(OC)cc1	nt	nt	nt	nt	5%[46.1 µM]	nt	nt	nt	nt
Oc1ccc(-c2nc(-c3ccc(F)cc3)c(-c3ccncc3)[nH]2)cc1	?	5µM*	?	-6%	?	-12%	nt	nt	nt	G2M arrest HeLa=?
C[C@@H]1C=CCCO[C@]12C(=O)Nc1ccc(O)cc12	nt	10%[14.2 µM]	nt	nt	nt	nt	nt	nt	nt
CNc1ccc2oc(C[C@H]3O[C@@]4(CC[C@H]3C)O[C@H]([C@H](C)C(=O)c3ccc[nH]3)[C@H](C)C[C@H]4C)nc2c1C(=O)O	2.2µM*	2.9µM*	?	3.5µM*	0.23µM*	2.5µM*	nt	nt	nt	G2M arrest HeLa=4.5*
CNC(=S)N/N=C/c1cn(CCOc2ccccc2OC)c2ccccc12	?	?	0%	4.5µM*	-28%	7.1µM*	-2%	?	2
COc1cc(OC)c(/C=C2/C(=O)Nc3ccccc32)c(OC)c1	nt	0.89µM*	nt	nt	?	nt	nt	nt	nt	G2M arrest HeLa=2*
CC(NC(=O)C(=O)Nc1c2c(nn1-c1ccc(F)cc1)CSC2)c1ccccc1 (centres undefined)	nt	nt	-9%	?	-25%[46.1 µM]	-27%	nt	nt	nt
O=C(NC1CCCc2ccccc21)c1cccc(S(=O)(=O)N2CCN(c3ccccc3)CC2)c1 (centres undefined)	?	-44%	-26%	nt	-25%	nt	nt	nt	nt
CCC1CN(C(=O)N2CCC(C(=O)N3CCN(c4cccc(C)c4C)CC3)CC2)c2ccccc2O1 (centres undefined)	nt	nt	?	-22%	-23%[46.1 µM]	-27%	nt	nt	nt
SMILES	HCV inh	Marburg entry inh	FMDV antiviral	Vaccinia mCherry	LASV entry inh	VACV Venus inh	WI-38 tox	PNC assembly inh	PC3M caspase	others
C#CCn1c(S(=O)(=O)Cc2ccc(C)cc2)nc(-c2ccccc2)c1-c1ccccc1	?	4.6µM*	-12%	-26%	3.3µM*	-2%	3%	7.9µM*	-5
CC(NC(=O)Nc1ccc(Cl)cc1)c1ccccc1 (centres undefined)	-11%	nt	-3%	nt	nt	nt	nt	nt	nt
COc1cc(=O)n2c(c1C(=O)NC(C)c1ccco1)CCN(C(=O)c1ccnc(Cl)c1)CC2 (centres undefined)	nt	nt	-5%	-12%	nt	-8%	nt	nt	nt
CCOC(=O)NC1(Nc2ccc(C)cc2)Oc2ccccc2O1	?	-12%	13%	-25%	?	-12%	8%	-18%	-6
C[C@H](NC(=O)CSc1nnc(COc2ccccc2)o1)c1ccccc1	nt	-23%	nt	nt	nt	nt	nt	nt	nt
COc1ccc(-n2c(SC(C)C(=O)Nc3ncc(Cl)cc3Cl)nc3ccccc32)cc1 (centres undefined)	?	?	-13%	?	0.25µM*	-7%	?	3.2µM*	4
COCCCNc1ncnc2c1nnn2C	nt	nt	-15%	i	-1%[46.1 µM]	-5%	nt	nt	nt
C[C@]12CC[C@@H]3c4ccc(O)cc4CC[C@H]3[C@@H]1CC[C@@H]2O	-6%[8.37 µM]	?	-17%	-6%	?	-19%	nt	nt	nt	G2M arrest HeLa=10*
O=C(COc1ccc(S(=O)(=O)N2CCOCC2)cc1Cl)NCc1ccc2c(c1)OCO2	nt	nt	-20%	?	nt	-16%	nt	nt	nt
